According to PubChem BioAssay (NCI):
Compounds without any hit were thinned out: in the full panel of roughly 79,000, 15% have a hit. Calls of active or inactive are those of the source. Rule as the data show it: active = growth inhibition above about 70%; inactive = the rest.

Experiments:
[1] = NCI Yeast Anticancer Drug Screen. Data for the rad52 strain (AID 147);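 also: 0% = growth of vehicle-treated control cultures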; conditions: S. cerevisiae rad52 mutant growth inhibition, hits give high values
How it was run: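 Genetically altered yeast (DNA damage repair defect) treated with compound; inhibition calculated relative to vehicle.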

[2] = NCI Yeast Anticancer Drug Screen. Data for the rad50EPP+ strain (AID 151);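 also: 0% = growth of vehicle-treated control cultures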; conditions: S. cerevisiae rad50 mutant strain, hits give high values
How it was run: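 Strain rad50EPP+; compound exposure; % growth inhibition vs vehicle.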

[3] = NCI Yeast Anticancer Drug Screen. Data for the mgt1 strain (AID 153); conditions: S. cerevisiae mgt1 mutant growth inhibition, hits give high values
How it was run: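 Read-out: yeast growth inhibition vs vehicle control. Strain mgt1, drawn from a panel altered in DNA damage repair or cell cycle control.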

[4] = NCI Yeast Anticancer Drug Screen. Data for the mec2-1 strain (AID 157); conditions: S. cerevisiae mec2-1 strain, hits give high values
How it was run: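 Cells of the genetically defined mec2-1 yeast strain are incubated with test compound. Inhibition of growth is calculated against vehicle-treated controls.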

[5] = NCI Yeast Anticancer Drug Screen. Data for the rad14 strain (AID 159);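 also: 0% = growth of vehicle-treated control cultures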; conditions: S. cerevisiae rad14 strain growth inhibition, hits give high values
How it was run: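 Inhibition of growth is reported for a repair-deficient yeast mutant following compound treatment, calculated relative to cultures that received vehicle.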

[6] = NCI Yeast Anticancer Drug Screen. Data for the sgs1 mgt1 strain (AID 161);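 also: 0% = growth of cultures given vehicle only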; conditions: S. cerevisiae sgs1 mgt1 strain, hits give high values
How it was run: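 Test agents were incubated with a DNA-repair-mutant yeast strain. Growth was then read and compared against vehicle-treated controls.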

[7] = NCI Yeast Anticancer Drug Screen. Data for the CLN2oe strain (AID 163);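 also: 0% = growth of vehicle-only control cultures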; conditions: S. cerevisiae CLN2oe strain, hits give high values
How it was run: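 Strain altered in cell-cycle control, incubated with compound; growth compared to solvent-treated controls.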

[8] = NCI Yeast Anticancer Drug Screen. Data for the cln2 rad14 strain (AID 165);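 also: 0% = growth equal to vehicle treated cultures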; conditions: S. cerevisiae cln2 rad14 strain, hits give high values
How it was run: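 The screen exposed genetically defined yeast (cln2 rad14) to test compounds and scored growth inhibition relative to vehicle-treated controls.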

[9] = NCI Yeast Anticancer Drug Screen. Data for the bub3 strain (AID 167); conditions: S. cerevisiae bub3 mutant strain, hits give high values
How it was run: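 Mutant yeast screening strain plus compound; vehicle-treated cultures serve as the 0% inhibition reference.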

[10] = NCI Yeast Anticancer Drug Screen. Data for the wt2 strain (AID 169); conditions: S. cerevisiae wt2 strain growth inhibition, hits give high values
How it was run: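 Steps: yeast strain treated with compound; growth recorded; inhibition calculated relative to cultures given vehicle alone.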

[11] = NCI Yeast Anticancer Drug Screen. Data for the mlh1 strain (AID 171);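 also: 0% = growth of vehicle-treated control cultures of the same strain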; conditions: S. cerevisiae mlh1 strain growth inhibition, hits give high values
How it was run: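 Yeast screen: mutant strain plus compound, growth scored against vehicle control wells.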

[12] = NCI Yeast Anticancer Drug Screen. Data for the sgs1 strain (AID 173);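 also: 0% = growth of vehicle-only control cultures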; conditions: S. cerevisiae sgs1 mutant, hits give high values
How it was run: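 Inhibition of yeast growth served as the measure. The mutant strain was treated with each compound, and growth was normalised to cultures receiving vehicle alone.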

[13] = NCI Yeast Anticancer Drug Screen. Data for the mlh1 rad18 strain (AID 175); conditions: S. cerevisiae mlh1 rad18 strain growth inhibition, hits give high values
How it was run: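 Compound-treated yeast growth, normalised to vehicle controls. Strain bears defined DNA repair mutations.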

[14] = NCI Yeast Anticancer Drug Screen. Data for the rad18 strain (AID 177); conditions: S. cerevisiae rad18 mutant growth inhibition, hits give high values
How it was run: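 Inhibition values reflect reduced yeast growth compared with vehicle-treated controls, using a strain engineered with a DNA damage repair defect.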

[15] = NCI Yeast Anticancer Drug Screen. Data for the wt1 strain (AID 149);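 also: 0% = growth of vehicle-treated wt1 cultures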; conditions: S. cerevisiae wt1 strain (SPY 50644) growth inhibition, hits give high values
How it was run: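 Each compound is tested on wt1 yeast and the loss of growth versus vehicle gives the inhibition value.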

[16] = NCI Yeast Anticancer Drug Screen. Data for the rad50 strain (AID 155);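 also: 0% = growth of vehicle-only cultures of the same strain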; conditions: S. cerevisiae rad50 strain growth inhibition, hits give high values
How it was run: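 Vehicle-treated cultures provide the reference for the growth inhibition reported for compound-exposed, repair-deficient yeast.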

[17] = at 5.0 µM (retest, dose inferred, filed as 0.5)
[18] = at 50.0 µM (retest, dose inferred, filed as 5.0)

Measured: growth inhibition

C=C1CC(Cn2cc(Br)c(=O)[nH]c2=O)(c2ccc(-c3ccccc3)cc2)OC1=O (stereo unspecified)
active: [1]; at 100.0 µM 93% | [3]; at 100.0 µM 94% | [4]; [18] 98% | [4]; at 50.0 µM 98.4% | [4]; at 100.0 µM 93% | [5]; at 100.0 µM 96% | [6]; [18] 87% | [6]; at 50.0 µM 97.3% | [7]; at 100.0 µM 96% | [8]; [18] 99% | [8]; at 50.0 µM 97.8% | [9]; [18] 99% | [9]; at 50.0 µM 98.2% | [9]; at 100.0 µM 92% | [10]; at 100.0 µM 92% | [11]; at 100.0 µM 94% | [12]; at 100.0 µM 93% | [13]; [18] 99% | [13]; at 50.0 µM 97.2% | [14]; at 100.0 µM 95%
inactive: [1]; at 1.2 µM 2% | [1]; at 3.7 µM 13% | [1]; at 11.0 µM 21% | [1]; at 33.0 µM 41% | [2]; at 1.2 µM -4% | [2]; at 3.7 µM -5% | [2]; at 11.0 µM 3% | [2]; at 33.0 µM 9% | [2]; at 100.0 µM 16% | [3]; at 1.2 µM 0% | [3]; at 3.7 µM 9% | [3]; at 11.0 µM 29% | [3]; at 33.0 µM 55% | [4]; at 1.2 µM 5% | [4]; at 3.7 µM 15% | [4]; [17] 21% | [4]; at 11.0 µM 40% | [4]; at 33.0 µM 57% | [5]; at 1.2 µM 5% | [5]; at 3.7 µM 15% | [5]; at 11.0 µM 27% | [5]; at 33.0 µM 41% | [6]; [17] 30% | [7]; at 1.2 µM -2% | [7]; at 3.7 µM -5% | [7]; at 11.0 µM 10% | [7]; at 33.0 µM 21% | [8]; [17] 23% | [9]; at 1.2 µM -1% | [9]; at 3.7 µM 1% | [9]; [17] 10% | [9]; at 11.0 µM 25% | [9]; at 33.0 µM 53% | [10]; at 1.2 µM 2% | [10]; at 3.7 µM 10% | [10]; at 11.0 µM 16% | [10]; at 33.0 µM 29% | [11]; at 1.2 µM 2% | [11]; at 3.7 µM 10% | [11]; at 11.0 µM 28% | [11]; at 33.0 µM 41% | [12]; at 1.2 µM 8% | [12]; at 3.7 µM 26% | [12]; at 11.0 µM 37% | [12]; at 33.0 µM 57% | [13]; [17] 68% | [14]; at 1.2 µM 4% | [14]; at 3.7 µM 10% | [14]; at 11.0 µM 10% | [14]; at 33.0 µM 43%

CN1Cc2ccccc2/C=C\c2ccccc21
inactive: [15]; at 1.2 µM -3% | [15]; at 3.7 µM -2% | [15]; at 11.0 µM -3% | [15]; at 33.0 µM -4% | [15]; at 100.0 µM 7% | [2]; at 1.2 µM 0% | [2]; at 3.7 µM 9% | [2]; at 11.0 µM 23% | [2]; at 33.0 µM 36% | [3]; at 1.2 µM 0% | [3]; at 3.7 µM -3% | [3]; at 11.0 µM -1% | [3]; at 33.0 µM 7% | [3]; at 100.0 µM 22% | [16]; at 1.2 µM -6% | [16]; at 3.7 µM -10% | [16]; [17] -123% | [16]; at 11.0 µM -1% | [16]; at 33.0 µM 49% | [16]; at 50.0 µM 24.8% | [16]; at 100.0 µM 64% | [4]; at 1.2 µM 1% | [4]; at 3.7 µM 2% | [4]; [17] -47% | [4]; at 11.0 µM 1% | [4]; at 33.0 µM 1% | [4]; [18] 67% | [4]; at 50.0 µM 34.3% | [4]; at 100.0 µM -3% | [5]; at 1.2 µM -3% | [5]; at 3.7 µM -2% | [5]; at 11.0 µM 1% | [5]; at 33.0 µM 14% | [5]; at 100.0 µM 43% | [6]; [17] -57% | [6]; at 50.0 µM -5.4% | [7]; at 1.2 µM 0% | [7]; at 3.7 µM 2% | [7]; at 11.0 µM 3% | [7]; at 33.0 µM 2% | [7]; at 100.0 µM 3% | [8]; [17] -57% | [8]; [18] 18% | [8]; at 50.0 µM -30.4% | [9]; at 1.2 µM -2% | [9]; at 3.7 µM -1% | [9]; [17] -66% | [9]; at 11.0 µM 1% | [9]; at 33.0 µM 12% | [9]; at 50.0 µM -15.8% | [9]; at 100.0 µM 35% | [10]; at 1.2 µM 0% | [10]; at 3.7 µM 1% | [10]; at 11.0 µM 0% | [10]; at 33.0 µM -4% | [10]; at 100.0 µM 25% | [11]; at 1.2 µM 9% | [11]; at 3.7 µM 1% | [11]; at 11.0 µM -1% | [11]; at 33.0 µM -3% | [11]; at 100.0 µM 33% | [12]; at 1.2 µM 2% | [12]; at 3.7 µM 3% | [12]; at 11.0 µM 2% | [12]; at 33.0 µM 23% | [12]; at 100.0 µM 58% | [13]; [17] -109% | [13]; at 50.0 µM 22.6% | [14]; at 1.2 µM 0% | [14]; at 3.7 µM 2% | [14]; at 11.0 µM 15% | [14]; at 33.0 µM 47%
active: [2]; at 100.0 µM 71% | [16]; [18] 92% | [6]; [18] 90% | [9]; [18] 87% | [13]; [18] 89% | [14]; at 100.0 µM 78%

FC(F)(F)c1cc(NC(=S)N2c3ccccc3-n3cccc3C2c2cccnc2)cc(C(F)(F)F)c1 (stereo unspecified)
inactive: [15]; at 1.2 µM 2% | [15]; at 3.7 µM -5% | [15]; at 11.0 µM -4% | [15]; at 33.0 µM -6% | [15]; at 100.0 µM -9% | [3]; at 1.2 µM -10% | [3]; at 3.7 µM -5% | [3]; at 11.0 µM -17% | [3]; at 33.0 µM -36% | [3]; at 100.0 µM -17% | [16]; at 1.2 µM -13% | [16]; at 3.7 µM -3% | [16]; [17] 10% | [16]; at 11.0 µM 9% | [16]; at 33.0 µM 3% | [16]; [18] 57% | [16]; at 100.0 µM 2% | [4]; at 1.2 µM -5% | [4]; at 3.7 µM -4% | [4]; [17] -6% | [4]; at 11.0 µM -2% | [4]; at 33.0 µM -1% | [4]; [18] 51% | [4]; at 50.0 µM 47.1% | [4]; at 100.0 µM -1% | [5]; at 1.2 µM 2% | [5]; at 3.7 µM 0% | [5]; at 11.0 µM -1% | [5]; at 33.0 µM -3% | [5]; at 100.0 µM -5% | [6]; [17] -3% | [6]; [18] 69% | [6]; at 50.0 µM 44.5% | [8]; [17] -10% | [8]; [18] 21% | [8]; at 50.0 µM 43.6% | [9]; at 1.2 µM -1% | [9]; at 3.7 µM -5% | [9]; [17] -3% | [9]; at 11.0 µM -5% | [9]; at 33.0 µM -4% | [9]; [18] 45% | [9]; at 50.0 µM 26.4% | [9]; at 100.0 µM -9% | [10]; at 1.2 µM -2% | [10]; at 3.7 µM -3% | [10]; at 11.0 µM -2% | [10]; at 33.0 µM -1% | [10]; at 100.0 µM 2% | [11]; at 1.2 µM -2% | [11]; at 3.7 µM -1% | [11]; at 11.0 µM -4% | [11]; at 33.0 µM -4% | [11]; at 100.0 µM 6% | [12]; at 1.2 µM -8% | [12]; at 3.7 µM -3% | [12]; at 11.0 µM -2% | [12]; at 33.0 µM -2% | [12]; at 100.0 µM 1% | [13]; [17] -7% | [13]; [18] 69% | [14]; at 1.2 µM -1% | [14]; at 3.7 µM -6% | [14]; at 11.0 µM 0% | [14]; at 33.0 µM -2% | [14]; at 100.0 µM -2%
active: [16]; at 50.0 µM 74.7% | [13]; at 50.0 µM 70.7%
